TSHR antagonist = Antagonists of the Thyroid Stimulating Hormone Receptor: HTS campaign. Thyrotropin receptor (Homo sapiens), P16473. TSHR-expressing cells, TSH-stimulated cAMP HTRF, 2 h; hits give low values. activity change, negative = inhibition, % at 11.5 µM. hit rate 0.2% among 330,000. AID 504810, 2011;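 active = activity change below a set negative limit, meaning inhibition stronger than a set level, cut at about -70% in these data; inconclusive = activity change between two set negative limits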
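Competitive HTRF cAMP read-out (cryptate anti-cAMP antibody, cAMP-d2; 30 min, room temperature) in freshly harvested TSHR cells. Compounds added before TSH at EC80 (4nM final), followed by 2 hours' incubation at 37 deg C.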
VP16 counter = VP16 counterscreen qHTS for inhibitors of ROR gamma transcriptional activity. Drosophila S2 Gal4-VP16 UAS-luciferase, luminescence, 20 h. Potency, µM (doses to about 53.6 µM), for the others: top-dose activity, negative = inhibition, actives largely listed as inhibitors. hit rate 3.5% among 310,000;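 also: Gal4-VP16 expression switched on by copper sulfate through the metallothionein promoter; potency is read from the fitted curve at half-maximal effect; nearly all actives have a fitted effect of over 50% in size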
RORgamma inh = qHTS for inhibitors of ROR gamma transcriptional activity | Nuclear receptor ROR-gamma (Mus musculus), P51450 | Drosophila S2 Gal4-RORgamma UAS-luciferase reporter, 20 h | Potency, µM (top dose mostly 53.6 µM), for inactives: at the top dose activity change, negative = inhibition, usual class: inhibitors | hit rate 5.4% among 310,000 | AID 2551, 2010; also: potency is read from the fitted curve at half-maximal effect; nearly all actives have a fitted effect of over 60% in size
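A Gal4/UAS one-hybrid system in insect cells: metallothionein-promoter Gal4–ROR gamma fusion plus Photinus luciferase reporter. Copper sulfate 700 uM final, 20 hr ambient incubation, luminescent detection after 10 min with reagent.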
B2AR arrestin = qHTS assay of beta-arrestin-biased ligands of beta2-adrenergic receptor; beta-arrestin recruitment to beta2AR, cell-based reporter; hit rate 0.02% among 330,000; Potency, µM (highest dose often 46.1 µM), for the others: at the top dose activation, hits mostly activators; AID 492947, 2010; Beta-2 adrenergic receptor (Homo sapiens), P07550;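 also: potency is read from the fitted curve at half-maximal effect; 0% = DMSO controls and full agonism = EC100 isoproterenol or metaproterenol; nearly all actives have a fitted effect of over 65% in size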
Target sequence (P07550 whole entry, looked up): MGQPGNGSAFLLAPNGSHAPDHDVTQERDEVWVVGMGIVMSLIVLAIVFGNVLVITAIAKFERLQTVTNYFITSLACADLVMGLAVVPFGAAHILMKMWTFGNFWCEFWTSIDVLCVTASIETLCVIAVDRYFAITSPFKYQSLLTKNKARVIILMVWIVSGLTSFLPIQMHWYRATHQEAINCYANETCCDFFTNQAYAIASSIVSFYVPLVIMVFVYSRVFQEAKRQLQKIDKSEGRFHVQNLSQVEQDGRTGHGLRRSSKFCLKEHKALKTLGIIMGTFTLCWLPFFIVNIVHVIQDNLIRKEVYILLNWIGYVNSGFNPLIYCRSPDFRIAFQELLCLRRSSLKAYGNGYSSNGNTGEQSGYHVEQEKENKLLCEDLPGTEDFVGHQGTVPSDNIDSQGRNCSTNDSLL
ELG1 DNA repair = qHTS screen for small molecules that inhibit ELG1-dependent DNA repair in human embryonic kidney (HEK293T) cells expressing luciferase-tagged ELG1; HEK293T ELG1-luciferase reporter, luminescence, 16 h; DNA damage induced by 5-fluorouridine; Potency, µM (top dose mostly 46.1 µM), for inactives: at the highest dose activity change, negative = inhibition, most hits filed as inhibitors; hit rate 2.3% among 330,000; also: potency is read from the fitted curve at half-maximal effect; nearly all actives have a fitted effect of over 55% in size
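Reporter activity after DNA damage by 5-fluorouridine is monitored. Compound-treated cells incubate 16 hr at 37 °C, then ONE-Glo is added for 30 min before luminescence reading.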
* marks the source's active call; other numbers are inactive results; ? = inconclusive; . = no result given; [ ] = another dose, or the depositor's remark. Rows were chosen to be rich in hits. Some 7.5% of all compounds tested hit in one or more screens of this group. Unless noted, calls follow the shape of the dose curve; as a rule, active = well fitted curve in the direction sought with a large enough effect; inconclusive = small, poorly fitted or top-dose-only effect, or another doubt; inactive = no such curve, though single readings can be large; an effect the other way counts as inactive or inconclusive. Unless noted, % is scaled to controls: 0 for no effect and ±100 for the full control effect.

SMILES | TSHR antagonist | VP16 counter | RORgamma inh | B2AR arrestin | ELG1 DNA repair
C=CC[C@@H]1C=C[C@H](O/N=C(\C)CCN2CCCc3nc(C)c(C)cc32)[C@H](CO)O1 | . | -11%[10 µM] | 3%[10 µM] | . | .
CCNc1ncc2nc(-c3ccc(OC)cc3)c(=O)n(Cc3ccc(F)cc3)c2n1 | . | -9% | -7% | . | .
O=S(=O)(N/N=C/c1cccc(OC2CSC2)c1)c1ccccc1 | -1 | -14% | 20% | -1% | 5%
COc1ccc(C(=O)Nc2nc3ccc4nc(C)sc4c3s2)cc1 | 8 | 3% | ? | 0% | 1%
COC(=O)c1ccc(NC(=S)NCCCn2ccnc2)cc1 | 8 | 19% | 24% | 0% | -1%
COc1cccc(-c2cncnc2NC2CCNCC2)c1 | . | 7% | 11% | . | .
O=C(NCc1ccccc1)c1ccc(C2SCC(=O)N2Cc2ccccc2)cc1 (centres undefined) | -18 | ? | 6% | 0% | 16µM*
CCOC(=O)c1c(-c2ccccc2)csc1NC(=O)c1nn(CC)cc1Br | ? | -15% | 1% | -1% | 12µM*
CCOC(=O)c1cnc(-n2nc(C)cc2C)nc1NC(C)c1ccccc1 (centres undefined) | -6 | 2.2µM* | 1.4µM* | 0% | ?
CCN1CCN(CC(=O)N2CCCC(C(=O)c3ccc(Oc4ccccc4)cc3)C2)CC1 (centres undefined) | -24 | ? | 7.9µM* | 0% | ?
CCCCOc1ncnc2c1[nH]c1ccccc12 | -46 | 10µM* | ? | 0% | ?
O=C(N/N=C/c1cn(CCOc2ccccc2)c2ccccc12)c1ccncc1 | -6 | 10µM* | 6.3µM* | 0% | -12%
CCCCCCCCCCCCCCCCCC(=O)OC[C@@H](O)[C@H]1OC[C@H](O)[C@H]1O | . | 4% | -6%[10 µM] | . | .
O=C(NC(=S)Nc1ccc(N2CCN(C(=O)c3ccccc3)CC2)cc1)c1cccs1 | -50 | ? | 5.6µM* | 0% | 13µM*
CC(C)CCC(CC(C)O)C(=O)NNC(=S)Nc1ccccc1 (centres undefined) | 8 | -8% | -30% | 1% | 2%
CCCCC(=O)NNC(=S)NC(=O)c1ccc(C)cc1 | -2 | 18µM* | 4.5µM* | 0% | -13%
COc1ccccc1-c1cc(C(=O)N/N=C/c2cccs2)c2ccccc2n1 | 1 | 5.6µM* | 4.5µM* | 0% | -13%
CN(C)S(=O)(=O)c1cccc(NC(=O)CO/N=C(\N)c2ccccc2)c1 | . | . | . | 0% | -1%
COc1ccc2nc(C)cc(SCC(=O)NNC(=O)COc3cccc4ccccc34)c2c1 | 26 | 8.9µM* | ? | 0% | ?
CCCS(=O)(=O)c1nc(S(=O)(=O)c2ccc(C)cc2)c(N2CCc3ccccc3C2)s1 | -31 | ? | 8.9µM* | 3% | -13%
CS(=O)(=O)N(Cc1ccccc1Cl)c1ccc(C(=O)N2CCCC2)cc1 | -5 | 4% | 8% | 0% | 6%
O=C(NC(=S)Nc1ccccc1)c1ccc(Br)o1 | -11 | 0% | 3.2µM* | 0% | ?
CCOCCCN1CN(Cc2ccco2)CNC1=S | -2 | -4% | 11µM* | 0% | ?
CCOC(=O)c1sc2nc(CSc3ccccc3)nc(N3CCC(C(N)=O)CC3)c2c1C | -10 | 4% | 39% | 0% | 18µM*
COc1ccc(N(CC(=O)NCCSCc2ccccc2Cl)S(C)(=O)=O)cc1Cl | 4 | -1% | 34% | 0% | -19%
SMILES | TSHR antagonist | VP16 counter | RORgamma inh | B2AR arrestin | ELG1 DNA repair
Cc1ccc(C)c(NC(=S)NNC(=O)c2csc3c2CCC(C)C3)c1 (centres undefined) | -7 | -24% | 5µM* | 0% | -1%
Cc1ccc(NC(=O)Cn2ncc(Cl)c(Cl)c2=O)cc1S(=O)(=O)N1CCCCC1 | -26 | . | . | 0% | 15µM*
Cc1ccnc(NCc2ccc(Cl)cc2)c1 | -7 | -5% | -4% | 0% | 6%
CCN1C(=O)[C@H]2[C@H]3[C@H](O)[C@H](O)C/C(=N/O[C@@H](C)c4cn([C@H]5COC[C@H]5O)nn4)[C@@H]3CC[C@@H]2C1=O | . | -10%[10 µM] | -2%[10 µM] | . | .
CSc1ccccc1NC(=O)CN1C(=O)C2CC=CCC2C1=O (centres undefined) | 0 | . | . | -3% | ?
CCCn1c(NCc2cc(OC)ccc2OC)nc2ccccc21 | 69 | 11µM* | 5µM* | 2% | ?
CCN(C1CCS(=O)(=O)C1)S(=O)(=O)c1ccc(Cl)s1 (centres undefined) | -7 | . | . | 0% | 3%
COCCn1c(=O)c(-c2cc(F)cc(F)c2)nc2cnc(Oc3cccc(Cl)c3)nc21 | . | 7% | 30% | . | .
O=C(Cn1cnc2c(NCc3ccccc3)ncnc21)N1CCN(c2ccccn2)CC1 | -2 | . | . | 0% | -8%
Cc1nc2ccccn2c1-c1ccnn1S(=O)(=O)c1ccc(F)cc1 | -8 | ? | 0% | -1% | 18µM*
CCOC(=O)N1CCN(C(=O)COC(=O)CNC(=O)c2ccc(Cl)cc2Cl)CC1 | -4 | . | . | 0% | 16%
COc1ccc2[nH]cc(CCNc3ccnc(-c4ccc5c(c4)OCO5)n3)c2c1 | . | 2% | 38% | . | .
NC(=S)N/N=C/c1ccccc1OCCSc1ccc(Cl)cc1 | -38 | 28µM* | ? | -1% | ?
CCOc1ccc(-n2c(CCc3ccccc3)n[nH]c2=S)cc1 | -2 | ? | ? | 0% | 2%
C=CC[C@@H](CC(=O)N(CCO)Cc1ccccc1)C(=O)N[C@H](COC(=O)[C@@H](CC=C)CC(=O)OC(C)(C)C)Cc1c[nH]c2ccccc12 | 6 | . | . | 1% | 18µM*
S=C(NCc1ccccn1)Nc1ccc(Br)cc1Cl | -9 | ? | 7.1µM* | 0% | ?
Cc1cc(=S)[nH]c2ccccc12 | 18 | -2% | ? | 1% | 2%
Cc1ccc(OCC(=O)Nc2sc3c(c2C#N)CC(C)(C)NC3(C)C)cc1 | -3 | 5% | -1% | 1% | -14%
CCCCN1CCC(n2c(=O)[nH]c3ccccc32)CC1 | -12 | . | . | . | .
COc1cc(/C=C2\CCC/C(=C\c3ccc(O)c(OC)c3)C2=O)ccc1O | -14 | -28% | -24% | -1% | ?
Cc1ccccc1C(=O)O/N=C(\N)c1ccccc1 | -5 | 10µM* | 7.1µM* | 0% | ?
Cc1noc(C)c1C(=O)N1CCC2(CC1)CCN(C(c1ccccc1)c1ccccc1)CC2 | . | 10% | -26% | . | .
CCNC(=S)N/N=C(\C)c1ccc(Cl)s1 | 1 | 1.4µM* | 0.71µM* | -1% | -27%
COc1ccc(C(=O)NCc2nnc(SCC(=O)Nc3nc4ccccc4s3)o2)cc1OC | -2 | 8.9µM* | 11µM* | -1% | -6%

Compound activity: PubChem BioAssay, National Center for Advancing Translational Sciences (NCATS)
